From PubChem BioAssay AID720706 (Broad Institute, 2013) come the findings set out here.

In all, about 350,000 compounds went through this assay and about 5,500 (1.6%) were called active.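 Rule for the calls: active = significant combined selectivity score with lowered wild-type GFP, culture density cut under 30%, mutant RFP and density less affected; inactive = any of these conditions unmet.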 Only a selection was taken, and actives are over-represented in it overall.

A short description of the test: GFP drop in mixed WT/humanized-ribosome E. coli culture – GFP/RFP fluorescence, OD600, single point, bacterial rRNA inhibitor project, primary screen (AID 720706). Particulars: E. coli WT GFP vs humanized-ribosome RFP mutants, 24 h; GFP signal change (wild-type ribosome): stronger effect = lower value, DMSO median 0, no signal -100; OD600 change: measured here: OD600 growth, DMSO median 0, no signal -100; RFP signal change: measured here: RFP humanized mutant strains, DMSO median 0, no signal -100, concentration not given here.
As to `C[C@@H]1CCCCO[C@@H](CN(C)C(=O)c2ccccc2)[C@H](C)CN([C@@H](C)CO)C(=O)c2cc(NS(=O)(=O)c3cn(C)cn3)ccc2O1`, the GFP signal change (wild-type ribosome) is 4.03% (inactive), the OD600 change is 4.12% and the RFP signal change is -1.99%.

Take `C[C@H](O)C#Cc1cnc2c(c1)C(=O)N([C@H](C)CO)C[C@H](C)[C@@H](CN(C)C(=O)Nc1ccc(F)cc1)O2`: the GFP signal change (wild-type ribosome) was 1.18% (inactive), the OD600 change is 9.67% and the RFP signal change was determined as -3.38%.

Take `CC(C)NC(=O)N(C)C[C@@H]1OCc2ccccc2-c2c(n(C)c3ccccc23)C(=O)N([C@@H](C)CO)C[C@H]1C`: the GFP signal change (wild-type ribosome) is 1.88% (inactive), the OD600 change came to -5.55% and the RFP signal change is -8.97%.

On to `CC(=O)Nc1ccc(NC(=O)C2CCCN(S(=O)(=O)c3ccc(Cl)cc3)C2)cc1` (stereo unspecified), for which the GFP signal change (wild-type ribosome) was 6.79% (inactive), the OD600 change amounted to 9.12% and the RFP signal change was determined as -1.21%.

As for `Cc1ccc(-c2ccc([C@H]3[C@H](CO)N4C(=O)CN(S(=O)(=O)c5cccc(F)c5)C[C@@H]34)cc2)cc1`, the GFP signal change (wild-type ribosome) is -2.35% (inactive), the OD600 change is -0.94% and the RFP signal change worked out at 0.984%.

Consider `COC(=O)C1=C(C)N(Cc2ccc(C(F)(F)F)cc2)C(=NCc2ccc(C(F)(F)F)cc2)NC1c1cccc(Cl)c1` (stereo unspecified), for which the GFP signal change (wild-type ribosome) was -29.5% (active), the OD600 change is -8.48% and the RFP signal change is 10.4%.

In the case of `CCc1ccc(NC(=O)N2CCc3ccccc3C2)cc1`, the GFP signal change (wild-type ribosome) was -10.5% (inactive), the OD600 change was -10.6% and the RFP signal change was -3.21%.

As for `COC(=O)c1c(-c2ccc(C)cc2)csc1N`, the GFP signal change (wild-type ribosome) is -1.07% (inactive), the OD600 change is -0.1% and the RFP signal change was 43.8%.

`CCOc1ccccc1NC(=S)C(=C([O-])c1ccc2c(c1)OCCO2)[n+]1ccc(CC)cc1`: the GFP signal change (wild-type ribosome) is -17.2% (active), the OD600 change was -16.2% and the RFP signal change was 11.5%.

With `CN1C(=O)c2cc(NC(=O)c3ccccc3)ccc2OC[C@@H]2O[C@@H](CC(=O)NC3CCCC3)CC[C@H]21`, the GFP signal change (wild-type ribosome) is 0.592% (inactive), the OD600 change was found to be 4.01% and the RFP signal change came out at 0.386%.

For the compound `O=C(C[C@@H]1CC[C@@H](NC(=O)C2CCOCC2)[C@H](CO)O1)NCC1CC1`, the GFP signal change (wild-type ribosome) was 0.615% (inactive), the OD600 change is 0.519% and the RFP signal change was -2.58%.

Regarding `CN(C)c1ccc(/C=C/C(=O)c2ccc(O)cc2)cc1[N+](=O)[O-]`, the GFP signal change (wild-type ribosome) is -22.5% (active), the OD600 change was -13.8% and the RFP signal change was 5.33%.

As to `COc1ccc(NC(=O)N(C)C[C@@H]2Oc3ccc(NS(=O)(=O)c4ccc(C)cc4)cc3CC(=O)N([C@@H](C)CO)C[C@H]2C)cc1`, the GFP signal change (wild-type ribosome) was 0.124% (inactive), the OD600 change turned out to be -3.65% and the RFP signal change was found to be 1.41%.

On to `COc1ccc(Cn2c(=O)oc3ccccc32)cc1`, for which the GFP signal change (wild-type ribosome) was -5.68% (inactive), the OD600 change was determined as 1.5% and the RFP signal change is 2.85%.

On to `CCN(CC)C(=O)c1sc2nc(-c3ccccc3)ccc2c1N`, for which the GFP signal change (wild-type ribosome) is -15.6% (active), the OD600 change is -3.66% and the RFP signal change worked out at 4.88%.

Consider `COc1ccc2c3c(n(C)c2c1)[C@@H](CO)N(C(=O)CN1CCOCC1)CC31CCN(Cc2ccncc2)CC1`, for which the GFP signal change (wild-type ribosome) is 1.45% (inactive), the OD600 change was 2.53% and the RFP signal change is -1.13%.

For the compound `COc1ccc(NC(=O)Nc2ccc3c(c2)C(=O)N([C@H](C)CO)C[C@@H](C)[C@H](CN(C)C(=O)Cc2ccccc2)OCCCC[C@H](C)O3)cc1`, the GFP signal change (wild-type ribosome) was -0.637% (inactive), the OD600 change came out at -0.596% and the RFP signal change amounted to 2.91%.
